Screening results as filed in PubChem.
Hits are enriched below; roughly 9% of the tested compounds scored in any of these assays.
PLK1 PBD inh: inhibitors of human PLK1 polo-box domain binding. P53350. Plk1 PBD binding of FITC phosphopeptide, fluorescence polarization. Potency, µM, usual class: inhibitors. 360,000 tested, 2.8% active. AID 720504; note: series mostly up to about 57 µM; nearly all actives have a fitted effect of over 65% in size
G9a block: inhibitors of human histone lysine methyltransferase G9a | Potency, µM (highest dose often 102 µM), hits mostly inhibitors | Q96KQ7 | G9a H3K9 monomethylation, AlphaScreen, 2 h | AID 504332 | 350,000 tested, 8.8% active; note: nearly all actives have a fitted effect of over 75% in size
Target sequence (Q96KQ7 913-1193 limits assumed): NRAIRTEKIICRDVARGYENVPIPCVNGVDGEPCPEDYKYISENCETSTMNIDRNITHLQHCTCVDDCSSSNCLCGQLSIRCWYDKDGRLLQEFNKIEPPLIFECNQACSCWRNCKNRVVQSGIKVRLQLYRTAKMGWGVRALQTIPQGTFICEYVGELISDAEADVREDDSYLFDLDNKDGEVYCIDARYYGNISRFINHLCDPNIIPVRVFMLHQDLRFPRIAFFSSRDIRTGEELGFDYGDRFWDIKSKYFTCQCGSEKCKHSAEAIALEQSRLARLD
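Methyltransferase reactions run at room temperature for 2 h (20 nM enzyme, 500 nM biotin-H3K9 peptide, 20 uM SAM) after a 15 min compound preincubation; product detected by AlphaScreen beads and anti-H3K9me1 antibody.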
JMJD2A Tudor inh: blocks the human JMJD2A Tudor domain | AlphaScreen JMJD2A-Tudor / H3K4me3 peptide binding | Potency, µM (doses to about 114 µM), actives largely listed as inhibitors | O75164 | 390,000 tested, 4.4% active; note: nearly all actives have a fitted effect of over 50% in size
BAZ2B inh: BAZ2B (human) inhibition | 360,000 tested, 4.4% active | Potency, µM (top dose mostly 114 µM), actives largely listed as inhibitors | AlphaScreen BAZ2B-H3K14Ac peptide displacement; note: nearly all actives have a fitted effect of over 60% in size
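Multi-concentration screen (max 110 uM) measuring displacement of acetylated histone H3 peptide from BAZ2B by AlphaScreen, using 50 nM protein, 50 nM peptide and 10 ug/mL streptavidin donor plus Ni-chelate acceptor beads.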
HP1b chromo inh: HP1-beta chromodomain-methylated histone interaction inhibition; AlphaScreen HP1-beta / biotin-H3K9me3 peptide binding; Potency, µM (series often up to 114 µM), hits mostly inhibitors; 390,000 tested, 0.56% active; AID 540317; note: nearly all actives have a fitted effect of over 70% in size
Target sequence (P83916 whole entry, looked up): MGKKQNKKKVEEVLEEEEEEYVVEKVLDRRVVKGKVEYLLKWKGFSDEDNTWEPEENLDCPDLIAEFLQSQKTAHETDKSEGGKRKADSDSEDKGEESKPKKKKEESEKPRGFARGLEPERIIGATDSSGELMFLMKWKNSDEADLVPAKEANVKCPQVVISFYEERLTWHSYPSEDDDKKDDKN
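Compound inhibition of the preformed complex between 50 nM HP1-beta and 50 nM biotinylated H3K9me3 peptide was read by AlphaScreen. Buffer was PBS pH 7.4 with 0.01% Tween-20. Incubations ran 30 min at room temperature, with 10 ug/mL donor/acceptor beads.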
ALOX12 inh: blocks human arachidonate 12S-lipoxygenase; P18054; 580,000 tested, 1.1% active; purified 12hLO, xylenol orange hydroperoxide absorbance; Potency, µM (series often up to 108 µM), usual class: inhibitors
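Purified human 12hLO (150 nM final) in 25 mM Hepes, 0.01% Triton X-100, pH 7.0 was preincubated 15 min at room temperature with compound. Then 40 uM arachidonic acid was added, 30 min. Hydroperoxide was read by Fe-XO absorbance ratio 573/405 nm.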
Numbers stand for hits; 0 = inactive; ? = inconclusive; - = no result given; [ ] = remark or other dose. Calls come from the whole dose curve; as a rule, active = well fitted curve in the direction sought with a large enough effect; inconclusive = small, poorly fitted or top-dose-only effect, or another doubt; inactive = no such curve, though single readings can be large; an effect the other way counts as inactive or inconclusive.

SMILES	PLK1 PBD inh	G9a block	JMJD2A Tudor inh	BAZ2B inh	HP1b chromo inh	ALOX12 inh
C[C@@H]1O[C@@H](Oc2c(-c3cc(O)c(O)c(O)c3)oc3cc(O)cc(O)c3c2=O)[C@H](O)[C@H](O)[C@H]1O	?	45µM	32µM	50µM	?	?
Cc1cccc[n+]1CC(=O)/C=C1\N(C)c2ccccc2C1(C)C	0	0	0	0	0	?
CC(=O)Nc1ccc(NC(=O)Cn2cc3c(n2)CCCCC3)cc1	-	16µM	0	0	0	0
O=C(c1ccsc1)N1CCN(C(=O)N2CC3CC(C2)[C@H]2CCCC(=O)N2C3)CC1 (some centres not stated)	-	-	-	-	-	0
Cc1ccc(S(=O)(=O)N2CCCCC2C(=O)Nc2ccc(N(C)C)cc2)cc1 (configuration not stated)	0	-	50.1µM	-	?	?
Cc1nn(-c2ccccc2)c(C)c1NC(=O)COC(=O)CC(C)c1ccccc1 (configuration not stated)	0	?	16µM	0	0	0
Cc1cccc(NC(=O)C2CCCN(S(=O)(=O)c3c(C)nn(C)c3C)C2)n1 (configuration not stated)	0	0	0	0	0	0
Cc1sc2nc(SCC(=O)NCc3ccco3)n(Cc3ccccc3)c(=O)c2c1C	0	50.1µM	0	0	0	0
COc1ccccc1C(=O)NCC(c1ccc(N(C)C)cc1)N1CCc2ccccc21 (configuration not stated)	-	14µM	11µM	10µM	11µM	0
O=C(Oc1cccc(C(=O)N2CCOCC2)c1)c1ccc(Br)cc1	0	0	0	0	0	0
CN1c2cc(C(=O)Nc3ccc(Oc4ccccc4)cc3)ccc2C(=O)N2CCCCCC21 (configuration not stated)	-	-	-	-	-	0
O=C(NCC(=O)N(c1ccc2c(c1)OCO2)C(C(=O)NC1CCCC1)c1ccncc1)c1ccco1 (configuration not stated)	2.7µM	0[12.7 µM]	0[11.4 µM]	0	?	0
C#CCOc1c(Br)cc(/C=C2/C(=O)ON=C2C)cc1OC	2.7µM	40µM	0	0	0	5µM
Cc1cc(C(=O)COC(=O)/C=C/c2cccc(Br)c2)c(C)n1C	0	45µM	0	?	?	0
Cc1ccc(CNC(=O)C(=O)NCC2OCCN2S(=O)(=O)c2ccc3c(c2)OCCO3)cc1 (configuration not stated)	0	0	0	0	0	0
Cc1ccc(S(=O)(=O)Cn2nnnc2CN2CCCC3(CCCCC3)C2)cc1	0	25µM	0	0	0	?
CC1CCCN(C(=O)c2cc(-c3cccnc3)nc3ccc(Cl)cc23)C1 (configuration not stated)	-	-	-	-	-	0
CN(C)c1cccc(C(=O)NCc2ccccc2Cl)c1	0	0	?	50.1µM	0	0
O=C1/C(=C\c2ccc(Br)o2)Cc2ccccc21	0	?	?	?	0	?
Cc1cccc(C(=O)NN2S(=O)(=O)c3ccccc3S2(=O)=O)c1	0	7.1µM	0	-	0	0
Cc1ccc(C(=O)CCC(=O)OCc2nnc(-c3ccccc3)o2)cc1	0	0	0	0	0	0
Cc1ccc(S(=O)(=O)O/N=C2\CCCc3ccccc32)cc1	0	0[12.7 µM]	0	0	0	?
O=C(COC(=O)c1cc(S(=O)(=O)N2CCOCC2)c(Cl)cc1Cl)NC1CC1	0	0.63µM	0	0	0	0
COc1ccc(C(=O)NNC(=S)NC(=O)c2ccc(Cl)cc2)cc1	0	-	0	-	0	0
CCOC(=O)c1sc(N2N=C(C)/C(=C\c3ccc(OCC(=O)OC)cc3)C2=O)nc1C	13.4µM	0	0	0	0	0
SMILES	PLK1 PBD inh	G9a block	JMJD2A Tudor inh	BAZ2B inh	HP1b chromo inh	ALOX12 inh
OC[C@@H]1CN(Cc2ccco2)C[C@H]1c1ccccn1	-	-	-	-	-	0
COC(=O)[C@@]12C[C@@H](CC(=O)N3CCCCC3)C(=O)N(Cc3ccco3)C1=CCC(C)(C)C2	0	-	-	-	-	0
Cc1cccc(Nc2nc(N)c([N+](=O)[O-])c(N3CCC(C)CC3)n2)c1	0	50µM	32µM	?	?	0
O=S(=O)(Nc1ccc(Cl)cc1)c1cccc2nsnc12	30µM	0	?	0	0	0
O=C(NCc1ccncc1)Nc1cccc([N+](=O)[O-])c1	0	-	0	0	0	0
CC(=O)N1CCC(=NNc2ncc(C(F)(F)F)cc2Cl)CC1	0	0	0	35µM	0	0
N#Cc1cccc(CN2CCc3nc(C(=O)NCCOc4ccccc4)oc3CC2)c1	-	-	-	-	-	0
CCCN1C(C(=O)c2ccccc2)=C(OC(=O)c2ccc(C)cc2)c2ccccc2S1(=O)=O	-	0	0	0	0	0
N#Cc1c(NC(=O)c2ccncc2)sc2c1CCC2	?	11.2µM	63.1µM	50.1µM	0	?
COc1ccc(N2CC(NC(=O)COc3ccccc3)CC2=O)cc1OC (configuration not stated)	-	0	0	0	0	0
Cc1cc(-c2csc(Nc3ccccn3)n2)ccc1F	0	0	0	0	0	?
CN(C)C1(CN=Cc2cc(Cl)cc([N+](=O)[O-])c2O)CCCCC1	?	?	39.8µM	44.7µM	?	17.8µM
CCOc1ccc(CCNC(=O)C2CCN(C(=O)N(C)C)CC2)cc1OCC	0	0	89µM	0	0	0
Cc1cc(C#N)c(C)n1-c1cc(C(F)(F)F)ccc1N1CCOCC1	0	?	0	0	0	0
COc1ccc(CNC(=O)C2CCN(C(=O)[C@@H]3Cc4ccccc4CN3)CC2)cc1	6µM	0	?	0	0	0
Fc1ccccc1CSCCNC(=S)Nc1ccccc1	-	-	-	-	-	35.5µM
O=C(NNC(=O)c1cc2ccccc2oc1=O)c1ccccc1	?	31.6µM	0	0	?	0
CCOC(=O)CN1C(=O)S/C(=C/c2ccc(OC)c([N+](=O)[O-])c2)C1=O	0	0	0	0	0	0
Cc1ccc(CN2C[C@@H]3C(=O)N(CCc4ccccc4)C(=O)[C@@H]3C2)s1	-	-	-	-	-	0
O=C(NCc1ccccc1)c1cc2ccc(O)cc2oc1=O	18.9µM	0	?	0	0	0
COc1ccc(CNc2ncnc3ccc(-c4ccoc4)cc23)c(OC)c1	-	0[0.501 µM]	-	-	-	0
Clc1ccc(-c2nnc(N3CCCC3)nn2)cc1	0	7.08µM	0	?	?	0
